Reference: PubChem BioAssay (NCI)
This is part of a sample that, as a whole, favours compounds with a hit. Of some 83,000 tested, about 20% had one in any assay.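 Single-dose data. Exposure time 48 hours. Values below 10 considered active.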 A number with no mark means an inactive call. Activity calls are given as the source filed them.

These compounds were tested on CAKI-1 renal (assay: NCI-60 one-dose screen, 48 h (100 = growth as untreated, 0 = no growth, -100 = all killed)). Conditions: 10 µM unless noted.
Protocol: Growth inhibition of the CAKI-1 human tumor cell line is measured as a screen for anti-cancer activity. Cells are grown in 96 well plates and exposed to the test compound for 48 hours. Compounds are tested at a single concentration, which is 10^-5 M for most compounds. The reported endpoint is percent growth (GI% or GIPRCNT), where numbers from 0 - 100% represent growth inhibition, and numbers from -100% - 0 represent cell death. For example, a value of 40 represents 60% growth inhibition. A value of 0 means no net growth occurred over the course of the experiment. A value of -40 indicates 40% of cells at the beginning of the experiment died by the end of the experiment. A value of -100 means all cells are dead at the end of the experiment.
NCI-60 Human Tumor Cell Lines Screen was performed using the standard one-dose NCI protocol, which is described in more detail at https://dtp.cancer.gov/discovery_development/nci-60/default.htm.
Compounds with GIPRCNT values below 10 were considered active. Activity score was based on GIPRCNT using the following formula: […]
Score is 0 for GIPRCNT values of 100 or above, 50 for GIPRCNT values of 0, and 100 for GIPRCNT values of -100.
Work on COc1ccc(CN2c3ccccc3Oc3ccccc32)cc1O yielded a growth of 39.4%.
O=C1/C(=C/c2cn(-c3ccccc3)nc2-c2ccccc2)SC(=S)N1CCc1ccccc1 gave a growth of 85.2%.
In the case of Cn1cc(C(=O)c2nc(-c3c[nH]c4ccc(Br)cc34)no2)c2cc(F)ccc21, the growth is reported as 80.1%.
N#Cc1c(-c2ccc(Cl)cc2)nc(N=Nc2c(O)[nH]c3ccc(Cl)cc23)nc1N1CCOCC1 was tested, and the growth was 85.2%.
For O=C1/C(=C/c2ccc3c(c2)OCO3)SC(=S)N1CCc1ccc(O)cc1, the growth was 81%.
In the case of CCN1CCC2(CC1)NC(=O)c1c(c3ccc(Cl)c(Cl)c3n1C)C2C#N (stereo not given), the growth is reported as 37.3%.
For O=C(O)c1ccc(N=CC(=O)c2ccc(-c3ccccc3)cc2)cc1, the growth was 102%.
For C#Cc1cccc(NC(=O)c2ccccc2NC(=O)C=C)c1, the growth was 97.3% [8.25 µM].
With COc1ccc(-c2nc3ccc(-c4nc5ccc(N6CCN(c7ccc(F)cc7)CC6)cc5[nH]4)cc3[nH]2)cc1OC the growth was 84.6%.
Work on Cn1c(=O)c2c(nc3n(-c4ccc(Cl)cc4Cl)c(Sc4nc(-c5ccccc5)c(C#N)c(=O)[nH]4)cn23)n(C)c1=O yielded a growth of 59.4%.
Compound COc1cc(/C=C/C(=O)c2cccnc2Nc2ccc(F)cc2)cc(OC)c1OC has a growth of 51.6%.
Compound C/C1=C\CC[C@@]2(C)O[C@H]2[C@H]2OC(=O)C(CN3CCN(CC4C(=O)O[C@H]5[C@H]4CC/C(C)=C/CC[C@@]4(C)O[C@@H]54)CC3)[C@@H]2CC1 (stereo not given in full) has a growth of 94%.
Work on Cc1cn2c(/C=C3/C(=O)Nc4c3ccc3ccccc43)c(C(F)(F)F)nc2s1 yielded a growth of 34.3%.
Compound CC(C)(C)c1cc(/C=N\NC(=O)/C=C/C=C/c2ccc3c(c2)OCO3)c(O)c(C(C)(C)C)c1 has a growth of 71.9%.
Compound O=CNc1ccc2c(c1)Cc1cccc(NC=O)c1-2 has a growth of 93%.
O=C1/C(=C/c2ccc(Cl)cc2)SC(=S)N1CCc1ccc(O)cc1 showed a growth of 81.3%.
In the case of O=C1c2cc3c(cc2-c2c1c1ccc(F)cc1c(=O)n2C[C@H](O)[C@@H](O)[C@H](O)CO)OCO3, the growth is reported as -7.09% (active).
In the case of N#Cc1cnn(-c2nc3c(Cl)cccc3s2)c1N, the growth is reported as 82.8%.
In the case of Oc1cccc(-c2nc(N3CCOCC3)c3c4c(sc3n2)CCCC4)c1, the growth is reported as 69.8%.
In the case of O=c1cc(CSc2nnc(-c3ccc(F)cc3)o2)c2ccc3ccccc3c2o1, the growth is reported as 91.1%.
Work on Cn1cc(C(=O)c2nc(-c3c[nH]c4ccc(F)cc34)no2)c2cc(F)ccc21 yielded a growth of 82.5%.
O=C1/C(=C/c2ccccc2)SC(=S)N1CCc1ccc(O)cc1 showed a growth of 73.3%.
CC(C)(C)CC(C)(C)c1ccc(OCCOCC[N+](C)(C)Cc2ccccc2)cc1 showed a growth of 97.3%.
For O=C(CN(C(=O)Cn1c(=O)n2nnnc2c2ccccc21)c1ccccc1C(F)(F)F)Nc1ccc(C(F)(F)F)cc1, the growth was 99.2%.
Work on CCOC(=O)c1sc2nc(-c3cccc(O)c3)nc(N3CCOCC3)c2c1C yielded a growth of 72.3%.
Nc1n[nH]c2ccc([C@@H]3Nc4ccc5cn[nH]c5c4[C@H]4C5CCC(C5)[C@@H]34)cc12 (stereo not given in full) showed a growth of 33.2%.
Compound CCOc1ccc(C(C)=O)cc1NC(=O)c1cccc(-c2nnn(CC)n2)c1 has a growth of 33.1%.
CC(=O)O[C@H]1C(=O)[C@@]2(C)[C@H]([C@H](OC(=O)c3ccccc3)[C@]3(O)C[C@H](OC(=O)[C@H](OC(=O)CCC(=O)OC4CCC(S/N=C(N)/N=C(\N)N(C)C)CC4)[C@@H](NC(=O)c4ccccc4)c4ccccc4)C(C)=C1C3(C)C)[C@]1(OC(C)=O)CO[C@@H]1C[C@@H]2O (stereo not given in full) was tested, and the growth was 25.5%.
Compound COc1cccc(-c2nc3sccn3c2-c2ccnc(NCCCNS(=O)(=O)c3c(Cl)cccc3Cl)c2)c1 has a growth of 44.1%.
c1csc(C2=NN3C(C2)c2ccccc2OC3c2ccncc2)c1 (stereo not given) showed a growth of 78.2%.
Work on COc1cc(C2CC(=O)c3ccccc3N2)cc(OC)c1OC (stereo not given) yielded a growth of 93.4%.
CSc1nc2c(c(=O)[nH]1)C1(C(=O)Nc3ccccc31)c1c(nc(SC)[nH]c1=O)N2 gave a growth of 103%.
CN1CCN(c2ccc3nc(-c4ccc(OCCCCN5CCN(CCCCN6C(=O)c7cccc8cccc(c78)C6=O)CC5)cc4)[nH]c3c2)CC1 was tested, and the growth was 33.1%.
CCn1c(Cc2ccccc2Nc2c(Cl)cccc2Cl)nnc1SCC(=O)NN1C(=O)/C(=C/c2cc(OC)c(O)c(OC)c2)SC1=S was tested, and the growth was 37%.
COc1ccc(C(=O)/C=C/c2cccnc2Nc2cc(OC)c(OC)c(OC)c2)cc1 was tested, and the growth was 32.2%.
CNC(=O)c1cc(Oc2ccc(NC(=O)Nc3ccc(Cl)c(SC)c3)c(F)c2)ccn1 was tested, and the growth was 70.1%.
For CC1=C[C@H]2c3c(c(O)c(O)c4oc5c(C)cccc5c(=O)c34)[C@H](c3cc(O)c(O)c4oc5c(C)cccc5c(=O)c34)[C@H]2C(C)(C)C1, the growth was 12.5%.
For O=C(Cc1ccccc1Nc1c(Cl)cccc1Cl)NN1C(=O)/C(=C/c2ccc(Br)cc2)SC1=S, the growth was 100%.
Cn1c(NCCc2ccc(O)c(O)c2)nc2c1c(=O)n(Cc1ccc(Cl)c(Cl)c1)c(=O)n2C gave a growth of 62.8%.
With CC1SC(c2ccc(N(C)C)cc2)N(NC(=O)C(O)(c2ccccc2)c2ccccc2)C1=O (stereo not given) the growth was 91.2%.
